{"source": "PubChem BioAssay (NCATS)", "note": "Inconclusive results are not listed. Unmarked numbers belong to inactive results. Active and inactive are the calls of the source. Calls follow the shape of the dose curve; as a rule, active = well fitted cell-killing curve with a large enough effect; inconclusive = small, poorly fitted or top-dose-only effect, or effect the other way; inactive = flat fitted curve, though single readings scatter. % is scaled to controls: 0 for no effect and ±100 for the full control effect; potency is read from the fitted curve at half-maximal effect."}
{"tested_on": "CAOV3", "test": "Primary qHTS to identify gynecologic anti-cancer compounds using libraries of approved drugs and bioactive compounds (AID 1345084); also: nearly all actives have a fitted effect of over 55% in size", "conditions": "Gynecologic cancer cell panel viability, ATPlite luminescence, 48 h; series mostly up to 57.5 µM; activity change, negative = cytotoxicity: at the top concentration", "procedure,_shortened": "(§1)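 Cells, 1,000 per well, were allowed to settle for 16 h at 37 C before compound addition. Five concentrations were tested for 48 h, and viability was read by ATPlite luminescence after 15 min at room temperature.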", "units": {"activity change, negative = cytotoxicity": "%"}}
{"smiles": "CCOc1ccccc1C(N)=O", "activity change, negative = cytotoxicity": 0}
{"smiles": "O=C1OC(CN2CCOCC2)CN1/N=C/c1ccc([N+](=O)[O-])o1", "note": "(stereo not drawn)", "activity change, negative = cytotoxicity": 5.1}
{"smiles": "CN(C)CCOC(=O)C(c1ccccc1)C1(O)CCCC1", "note": "(stereo not drawn)", "activity change, negative = cytotoxicity": 11.9}
{"smiles": "C[C@@]12C(=O)OC(=O)[C@]1(C)C1CCC2O1", "Potency": "631 nM (active)"}
{"smiles": "O=C(Oc1cccc2cccnc12)c1ccccc1", "activity change, negative = cytotoxicity": -6}
{"smiles": "CCCCC(CC)CN1CN(CC(CC)CCCC)CC(C)(N)C1", "note": "(stereo not drawn)", "activity change, negative = cytotoxicity": -10.7}
{"smiles": "CCCCc1cc2ccccc2c(OCCN(C)C)n1", "activity change, negative = cytotoxicity": -21.6}
{"smiles": "CN(CCCN1c2ccccc2CCc2ccccc21)CC(=O)c1ccc(Cl)cc1", "activity change, negative = cytotoxicity": -6.57}
{"smiles": "CCc1ccc(C(=O)C(C)CN2CCCCC2)cc1", "note": "(stereo not drawn)", "activity change, negative = cytotoxicity": 10.5}
{"smiles": "Nc1nc(Cl)nc2c1ncn2[C@@H]1O[C@H](CO)[C@@H](O)[C@@H]1F", "Potency": "1120 nM (active)"}
{"smiles": "CCCCCCCCCCCCOCCOCCOCCOCCOCCOCCOCCOCCOCCO", "activity change, negative = cytotoxicity": -9.3}
{"smiles": "O=C(Nc1ncc([N+](=O)[O-])s1)c1cccs1", "activity change, negative = cytotoxicity": -6.96}
{"smiles": "CN1CCN(CCC(=O)N2c3ccccc3Sc3ccc(C(F)(F)F)cc32)CC1", "Potency": "22400 nM (active)"}
{"smiles": "NCCNc1cccc2ccccc12", "activity change, negative = cytotoxicity": -29.6}
{"smiles": "Cc1c[nH]c2ccccc12", "activity change, negative = cytotoxicity": 10.7}
{"smiles": "O=[N+]([O-])c1ccc(/C=N\\O)o1", "activity change, negative = cytotoxicity": 6.57}
{"smiles": "C/C=C/C=N/NC(=O)c1ccncc1", "activity change, negative = cytotoxicity": -9.27}
{"smiles": "Oc1c(Cl)cc(Cl)c(Cl)c1Cc1c(O)c(Cl)cc(Cl)c1Cl", "activity change, negative = cytotoxicity": -22.3}
{"smiles": "O=c1[nH]c(=O)n([C@H]2C[C@H](O)[C@@H](CO)O2)cc1F", "Potency": "1580 nM (active)"}
{"tested_on": "CASKI", "test": "Primary qHTS to identify gynecologic anti-cancer compounds using libraries of approved drugs and bioactive compounds (AID 1345084); also: nearly all actives have a fitted effect of over 55% in size", "conditions": "Gynecologic cancer cell panel viability, ATPlite luminescence, 48 h; series mostly up to 57.5 µM; activity change, negative = cytotoxicity: at the top concentration", "procedure,_shortened": "as §1", "units": {"activity change, negative = cytotoxicity": "%"}}
{"smiles": "CCC(CC)(CC(=O)Nc1cccc(/C=C/c2nc(C3CCC3)cs2)c1)C(=O)O", "activity change, negative = cytotoxicity": -4.45}
{"smiles": "CO[C@H]1C=CO[C@@]2(C)Oc3c(C)c(O)c4c(O)c(c(/C=N/N5CCN(C)CC5)c(O)c4c3C2=O)NC(=O)/C(C)=C\\C=C[C@H](C)[C@H](O)[C@@H](C)[C@@H](O)[C@@H](C)[C@H](OC(C)=O)[C@@H]1C", "activity change, negative = cytotoxicity": 2.2}
{"smiles": "CCOc1ccccc1C(N)=O", "activity change, negative = cytotoxicity": 3.3}
{"smiles": "O=C1OC(CN2CCOCC2)CN1/N=C/c1ccc([N+](=O)[O-])o1", "note": "(stereo not drawn)", "activity change, negative = cytotoxicity": 0.39}
{"smiles": "CN(C)CCOC(=O)C(c1ccccc1)C1(O)CCCC1", "note": "(stereo not drawn)", "activity change, negative = cytotoxicity": -1.17}
{"smiles": "CC[C@H](c1ccc(O)cc1)[C@@H](CC)c1ccc(O)cc1", "activity change, negative = cytotoxicity": -1}
{"smiles": "C[C@@]12C(=O)OC(=O)[C@]1(C)C1CCC2O1", "Potency": "6310 nM (active)"}
{"smiles": "O=C(Oc1cccc2cccnc12)c1ccccc1", "activity change, negative = cytotoxicity": 2.37}
{"smiles": "CCCCCCCCCCCCSCCOCCO", "activity change, negative = cytotoxicity": -0.644}
{"smiles": "C[C@H]1[C@H]2CC[C@H]3[C@@H]4CC=C5C[C@@H](N(C)C)CC[C@]5(C)[C@H]4CC[C@]23CN1C", "activity change, negative = cytotoxicity": -7.94}
{"smiles": "CCCCC(CC)CN1CN(CC(CC)CCCC)CC(C)(N)C1", "note": "(stereo not drawn)", "activity change, negative = cytotoxicity": -2.13}
{"smiles": "C#C[C@]1(OC(C)=O)CC[C@H]2[C@@H]3CCC4=C/C(=N/O)CC[C@@H]4[C@H]3CC[C@@]21CC", "activity change, negative = cytotoxicity": 31.1}
{"smiles": "CN(CCCN1c2ccccc2CCc2ccccc21)CC(=O)c1ccc(Cl)cc1", "activity change, negative = cytotoxicity": 0.118}
{"smiles": "CCc1ccc(C(=O)C(C)CN2CCCCC2)cc1", "note": "(stereo not drawn)", "activity change, negative = cytotoxicity": 18.1}
{"smiles": "O=C1C(CCS(=O)c2ccccc2)C(=O)N(c2ccccc2)N1c1ccccc1", "note": "(stereo not drawn)", "activity change, negative = cytotoxicity": 5.21}
{"smiles": "NCCNc1cccc2ccccc12", "activity change, negative = cytotoxicity": 4.68}
{"smiles": "Cc1c[nH]c2ccccc12", "activity change, negative = cytotoxicity": 7.4}
{"smiles": "O=[N+]([O-])c1ccc(/C=N\\O)o1", "activity change, negative = cytotoxicity": 1.5}
{"smiles": "C/C=C/C=N/NC(=O)c1ccncc1", "activity change, negative = cytotoxicity": -2.03}
{"smiles": "CCO[C@@H]1O[C@H](C(COCc2ccccc2)OCc2ccccc2)[C@H](OCc2ccccc2)[C@H]1O", "note": "(stereo partly drawn)", "activity change, negative = cytotoxicity": -7.86}
{"smiles": "Oc1c(Cl)cc(Cl)c(Cl)c1Cc1c(O)c(Cl)cc(Cl)c1Cl", "activity change, negative = cytotoxicity": -4.5}
{"smiles": "CCc1nn(CCCN2CCN(c3cccc(Cl)c3)CC2)c(=O)n1CCOc1ccccc1", "activity change, negative = cytotoxicity": -1.49}
{"smiles": "CC(C)n1c(/C=C/[C@@H](O)C[C@@H](O)CC(=O)O)c(-c2ccc(F)cc2)c2ccccc21", "activity change, negative = cytotoxicity": -13.8}
{"smiles": "c1ccc(CC2=NCCN2)cc1", "activity change, negative = cytotoxicity": 2.86}
